This is a sample that favours compounds with a hit; in the whole collection about 0.95% have one here.
Cdc25B block – human M-phase inducer phosphatase 2 inhibition. inhibition, %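 (compounds tested at 10 µM final in the well)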. recombinant Cdc25B, OMFP fluorescence Ex485/Em525. 65,000 tested, 0.1% active. P30305; in the data active means inhibition above about 50%
DUSP1 inh – inhibitors of human MKP-1 phosphatase; inhibition, %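 (compounds tested at a single concentration somewhere between 10 and 100 µM)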; 65,000 tested, 0.15% active; recombinant MKP-1, OMFP hydrolysis fluorescence; AID 374; P28562;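 active means inhibition above about 50%, limit read from the data; inconclusive means inhibition over screen mean plus 3 SD, below that limit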;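 further: 0% = DMSO max control wells and 100% = wells with enzyme stopped by NaOH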
WNV NS2B-NS3 inh – inhibitors of West Nile virus NS2B-NS3 protease | 65,000 tested, 0.18% active | z-score (test concentration not listed) | AID 577 | WNV NS2B-NS3 protease, fluorogenic substrate Ex360/Em465; active compounds read low | P06935; in the data active means z-score below about -3
PKA inh – blocks human protein kinase A activity | P17612 | PKA Kemptide phosphorylation, Kinase-Glo ATP luminescence | inhibition, % at 6 µM | 65,000 tested, 0.1% active | AID 524;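 active means inhibition above the screen-wide mean inhibition plus 3 SD, cut at about 21% in these data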
SK-BR-3 tox 24h – SK-BR-3 proliferation inhibitors; viability, % at 10 µM; 41,000 tested, 0.47% active; SK-BR-3 viability, CellTiter-Glo ATP luminescence, 24 h; active compounds read low;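 active means viability at or below the median of all test compounds minus 3 SD, in both replicates if run twice, cut at about 45% in these data; inconclusive means duplicate replicates that disagree with each other; inactive means viability above that cutoff in every replicate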;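 further: 100% = median untreated cell wells and 0% = median positive control drug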
ROCK2 inh – inhibitors of human Rho kinase 2 | purified ROCK2, Kinase-Glo ATP depletion luminescence | 60,000 tested, 0.35% active | inhibition, % at 6 µM | O75116 | AID 604;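 active means inhibition above the screen-wide mean inhibition plus 3 SD, cut at about 18% in these data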;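 further: plate controls were DMSO wells for no effect and Y-27632 control wells after no-enzyme background subtraction for full effect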
* marks the source's active call; other numbers are inactive results.

Screening CCN(CC)C(=O)c1cc2c(=O)n3cccc(C)c3nc2n1C returned Cdc25B block 74.4*, DUSP1 inh 15.1, WNV NS2B-NS3 inh -0.44, PKA inh 2.6, SK-BR-3 tox 24h 73.2 and ROCK2 inh 6.1.
Screening Cc1ccc(-n2ncc3c2ncn2c(-c4ccncc4)nnc32)cc1 returned Cdc25B block 3.8, DUSP1 inh -19.6, WNV NS2B-NS3 inh 1.04, PKA inh 7.6, SK-BR-3 tox 24h 95.8 and ROCK2 inh 1.0.
For O=C(Nc1cc(C(F)(F)F)ccc1N1CCOCC1)C1Cc2ccccc2CN1C(=O)c1ccco1 (centres undefined) the results were Cdc25B block 1.8, DUSP1 inh inconclusive, WNV NS2B-NS3 inh -0.86, PKA inh -2.8 and ROCK2 inh -12.9.
`COC(=O)c1cc(OC)c(OC)cc1NC(=O)c1cc(C)on1` gave Cdc25B block -10.2, DUSP1 inh 14.9, WNV NS2B-NS3 inh -0.95, PKA inh -6.3, SK-BR-3 tox 24h 94.5 and ROCK2 inh -4.3.
CCC(=O)N1CCc2cc(Br)cc(S(=O)(=O)CC(=O)OC)c21 was read as Cdc25B block -11.9, DUSP1 inh -0.2, WNV NS2B-NS3 inh -4.83*, PKA inh 1.8, SK-BR-3 tox 24h 106.9 and ROCK2 inh 0.8.
`O=C(Oc1cccc2c(=O)[nH]ccc12)c1ccccc1` gave Cdc25B block 1.7, DUSP1 inh 3.6, WNV NS2B-NS3 inh -0.76, PKA inh 1.7, SK-BR-3 tox 24h 96.7 and ROCK2 inh 18.2*.
Cc1cc(C)c2cc(CN(Cc3ccco3)C(=O)NCc3ccccc3)c(=O)[nH]c2c1 was read as Cdc25B block -17.7, DUSP1 inh 35.0, WNV NS2B-NS3 inh -0.31, PKA inh -4.4, SK-BR-3 tox 24h 37.1* and ROCK2 inh -1.2.
`Cc1cccc(N2C(=O)CC(N3CCN(c4cccc(C(F)(F)F)c4)CC3)C2=O)c1` (centres undefined) gave Cdc25B block -13.7, DUSP1 inh 4.2, WNV NS2B-NS3 inh -0.11, PKA inh 8.0, SK-BR-3 tox 24h 89.3 and ROCK2 inh 3.3.
COc1ccc(-c2nnn(CC(=O)Nc3sc4c(c3C#N)CCCC4)n2)cc1 was read as Cdc25B block -6.2, DUSP1 inh 42.0, WNV NS2B-NS3 inh 0.4, PKA inh 1.7, SK-BR-3 tox 24h 101.1 and ROCK2 inh 9.8.
Cc1cccn2c(=O)c3cc(C(=O)Nc4ccc(N(C)C)cc4)n(C)c3nc12 was read as Cdc25B block 5.5, DUSP1 inh 13.3, WNV NS2B-NS3 inh -1.62, PKA inh -1.7, SK-BR-3 tox 24h 78.9 and ROCK2 inh 4.2.
Screening CC(=O)C1=C(C)NC(C)=C(C(C)=O)C1c1ccc(-c2ccccc2Cl)o1 returned Cdc25B block -7.7, DUSP1 inh -5.5, WNV NS2B-NS3 inh 1.13, PKA inh 2.0 and ROCK2 inh 4.3.
c1ccc(-n2nc3c(ccc4cnnc43)[nH]2)cc1 was read as Cdc25B block 2.3, DUSP1 inh -1.8, WNV NS2B-NS3 inh -1.27, PKA inh 0.9, SK-BR-3 tox 24h 84.5 and ROCK2 inh 8.5.
For CC1CCN(c2nc3c(c(=O)[nH]c(=O)n3C)n2Cc2ccccc2Cl)CC1 the results were Cdc25B block -3.5, DUSP1 inh 11.7, WNV NS2B-NS3 inh 1.68, PKA inh 3.8 and ROCK2 inh 3.1.
For COc1cccc(Cn2c(-c3nonc3N)nc3ccccc32)c1 the results were Cdc25B block 14.5, DUSP1 inh 6.4, WNV NS2B-NS3 inh -0.18, PKA inh -5.1, SK-BR-3 tox 24h 82.6 and ROCK2 inh -4.9.
Screening c1ccc(Cn2ncc3c2ncn2c(-c4ccncc4)nnc32)cc1 returned Cdc25B block -3.6, DUSP1 inh -11.1, WNV NS2B-NS3 inh 0.86, PKA inh 76.5*, SK-BR-3 tox 24h 92.8 and ROCK2 inh 14.2.
Screening O=C(NCCCn1ccnc1)C(Cc1ccccc1)N1C(=O)c2ccccc2C1=O (centres undefined) returned Cdc25B block 0.0, DUSP1 inh -8.2, WNV NS2B-NS3 inh -0.12, PKA inh 0.3, SK-BR-3 tox 24h 85.4 and ROCK2 inh 0.9.
For O=C(CCn1cnc2ccccc2c1=O)Nc1ccc(S(=O)(=O)N2CCCC2)cc1 the results were Cdc25B block -12.6, DUSP1 inh 2.7, WNV NS2B-NS3 inh 0.97, PKA inh 5.8, SK-BR-3 tox 24h 85.7 and ROCK2 inh -2.6.
`CCOC(=O)C1=C(C(C)=O)C(c2cccnc2)C(C#N)=C(N)O1` (centres undefined) gave Cdc25B block 2.3, DUSP1 inh -27.5, WNV NS2B-NS3 inh 0.25, PKA inh 3.7, SK-BR-3 tox 24h 72.2 and ROCK2 inh 2.8.
`CCC(=O)N1CCc2cc(Br)cc(S(=O)(=O)NCCN3CCOCC3)c21` gave Cdc25B block -13.2, DUSP1 inh 0.1, WNV NS2B-NS3 inh -0.97, PKA inh 4.3 and SK-BR-3 tox 24h 97.0.
O=C(c1c(F)c(F)c(F)c(F)c1F)N1CCc2ccccc21 was read as Cdc25B block 3.5, DUSP1 inh 7.5, WNV NS2B-NS3 inh -0.3, PKA inh 3.2, SK-BR-3 tox 24h 84.2 and ROCK2 inh -3.4.
`CC(=O)n1cc(-c2ccncc2)c2ccccc21` gave Cdc25B block -0.5, DUSP1 inh -7.9, WNV NS2B-NS3 inh 1.46, PKA inh 26.1* and ROCK2 inh 61.4*.
For COc1cccc(N2CCN(C3CC(=O)N(c4cccc(Cl)c4)C3=O)CC2)c1 (centres undefined) the results were Cdc25B block 92.3*, DUSP1 inh -15.7, WNV NS2B-NS3 inh 0.31, PKA inh -8.3, SK-BR-3 tox 24h 109.2 and ROCK2 inh -1.2.
For Cc1ccc(CNC(=O)CSc2nc(N3CCCCC3)nc(N3CCCCC3)n2)cc1 the results were Cdc25B block -11.1, DUSP1 inh 11.5, WNV NS2B-NS3 inh -1.93, PKA inh -6.9, SK-BR-3 tox 24h 103.4 and ROCK2 inh -9.6.
Screening Cn1ncc2c1ncn1nc(CCc3ccccc3)nc21 returned Cdc25B block -2.6, DUSP1 inh -21.2, WNV NS2B-NS3 inh 1.66, PKA inh 11.4, SK-BR-3 tox 24h 85.9 and ROCK2 inh 6.5.
Screening O=C(Nc1ccncc1)C1CCCN(S(=O)(=O)c2cccc3cccnc23)C1 (centres undefined) returned Cdc25B block 2.6, DUSP1 inh -2.5, WNV NS2B-NS3 inh -0.79, PKA inh 10.8 and ROCK2 inh 75.3*.
COC1(OC)N=C(N)C2(C#N)C(c3ccc4c(c3)OCO4)C12C#N (centres undefined) was read as Cdc25B block -5.9, DUSP1 inh 20.5, WNV NS2B-NS3 inh 1.13, PKA inh 18.3, SK-BR-3 tox 24h 98.8 and ROCK2 inh 28.9*.
Cc1cccc2cc(=O)[nH]c(C)c12 was read as Cdc25B block -1.2, DUSP1 inh -4.4, WNV NS2B-NS3 inh 0.14, PKA inh 8.3, SK-BR-3 tox 24h 83.8 and ROCK2 inh 18.4*.
For CC(=O)N1CCN(c2nc3cc4c(cc3nc2NS(=O)(=O)c2ccccc2)OCCO4)CC1 the results were Cdc25B block -8.5, DUSP1 inh 29.9, WNV NS2B-NS3 inh 1.26, PKA inh 8.5 and ROCK2 inh 4.4.
`COc1ccc2nc(NC(=O)CSc3nc4cccnc4n3C)sc2c1` gave Cdc25B block -0.7, DUSP1 inh 11.5, WNV NS2B-NS3 inh -6.36*, PKA inh 9.1 and ROCK2 inh 5.3.

Compound activity (PubChem)
